Reference: PubChem BioAssay (NCI)
This is part of a sample that, as a whole, favours compounds with a hit. Of some 79,000 tested, about 15% had one in any assay. A number with no mark means an inactive call. The source made the active and inactive calls. Rule as the data show it: active = growth inhibition above about 70%; inactive = the rest.

Assay: NCI Yeast Anticancer Drug Screen. Data for the mgt1 strain (AID 153)
Details: S. cerevisiae mgt1 mutant growth inhibition, stronger effect = higher value
Method: Growth inhibition of yeast strains with defined genetic alterations is measured as a screen for potential anti-cancer activity. Selected strains with alterations in DNA damage repair or cell cycle control were exposed to compounds and growth inhibition was measured relative to vehicle treated controls. The strain used in this assay is mgt1

## CCOC(=O)c1cnc2cc(C(F)(F)F)ccc2c1N=[N+]=[N-]
At 1.2 µM
  growth inhibition: 4%
At 3.7 µM
  growth inhibition: 6%
At 11.0 µM
  growth inhibition: 22%
At 33.0 µM
  growth inhibition: 66%
At 100.0 µM
  growth inhibition: 92% (active)

## [N-]=[N+]=NC1=C(c2ccccn2)C(=O)c2cccc3cccc1c23
At 1.2 µM
  growth inhibition: -3%
At 3.7 µM
  growth inhibition: -1%
At 11.0 µM
  growth inhibition: 19%
At 33.0 µM
  growth inhibition: 10%
At 100.0 µM
  growth inhibition: 41%

## N#CN=Nc1cc(Cl)c(N=NC#N)cc1Cl
At 1.2 µM
  growth inhibition: -10%
At 3.7 µM
  growth inhibition: -6%
At 11.0 µM
  growth inhibition: -6%
At 33.0 µM
  growth inhibition: 28%
At 100.0 µM
  growth inhibition: 70% (active)

## Cc1ccc(S(=O)(=O)NC(=O)NC2=NC(C)(C)N(c3ccc(Cl)c(Cl)c3)C(N)=N2)cc1
At 1.2 µM
  growth inhibition: 0%
At 3.7 µM
  growth inhibition: -1%
At 11.0 µM
  growth inhibition: -4%
At 33.0 µM
  growth inhibition: 1%
At 100.0 µM
  growth inhibition: -5%

## O=C1Nc2ccccc2/C1=C/COc1ccccc1
At 1.2 µM
  growth inhibition: -1%
At 3.7 µM
  growth inhibition: 1%
At 11.0 µM
  growth inhibition: 19%
At 33.0 µM
  growth inhibition: 93% (active)
At 100.0 µM
  growth inhibition: 99% (active)

## O=c1ssc2ncccc12
At 1.2 µM
  growth inhibition: -1%
At 3.7 µM
  growth inhibition: 10%
At 11.0 µM
  growth inhibition: 41%
At 33.0 µM
  growth inhibition: 84% (active)
At 100.0 µM
  growth inhibition: 99% (active)

## COc1ccc(N=C2C(=O)Nc3ccc(Br)cc32)cc1
At 1.2 µM
  growth inhibition: 8%
At 3.7 µM
  growth inhibition: -24%
At 11.0 µM
  growth inhibition: -5%
At 33.0 µM
  growth inhibition: 2%
At 100.0 µM
  growth inhibition: 1%

## CCCN(CCC)CC(O)c1cc(-c2ccc(Cl)cc2)nc2c(C)c(Cl)ccc12 (stereo not given)
At 1.2 µM
  growth inhibition: -2%
At 3.7 µM
  growth inhibition: -3%
At 11.0 µM
  growth inhibition: 99% (active)
At 33.0 µM
  growth inhibition: 98% (active)
At 100.0 µM
  growth inhibition: 96% (active)
